From PubChem BioAssay (Tox21) come the findings set out here.

SMILES strings stand for the structures. Values joined by “and” are separate entries in the source; they are usually repeats but may differ in a detail not shown here. Equal values may be shown once. Results filed as inconclusive are left out. Where a call stands in place of a potency, no number is given. More than one record can exist for a structure, and the calls need not agree. Active and inactive are the calls of the source. The call rests on the fitted dose curve; in most records, active means well fitted cell-killing curve with a large enough effect in the repeat runs; inconclusive means weak or mixed curves; inactive means flat fitted curve, though single readings scatter.
Potency means the concentration at half of the fitted maximal effect.

The nature of this assay: qHTS assay to identify small molecule antagonists of the estrogen related receptor (ERR) signaling pathway from Tox21 library - cell viability counter screen (AID 1224834). Further: nearly all actives have a fitted effect of over 30% in size. The note with it: ERR reporter cells viability, CellTiter-Fluor, 17.5 h; series mostly up to 92.4 µM; viability change, negative = cytotoxic: at the top concentration. The source says: National Center for Advancing Translational Sciences [NCATS]
NIH Chemical Genomics Center [NCGC]
U.S. Environmental Protection Agency [EPA]
National Institutes of Environmental Health Sciences [NIEHS]
National Toxicology Program [NTP]
U.S. Food and Drug Administration [FDA]
Estrogen related receptors (ERRs), the first orphan nuclear receptors discovered, play an important role in the control of cellular energy metabolism. ERRs are required for high-energy production in response to the environmental challenges. ERR-alpha was also identified as an adverse marker for breast cancer progression; ERR-alpha-positive tumors have a poor prognosis. To screen and to identify environmental compounds that perturb the ERR signaling pathways could provide valuable information for potential therapeutic or preventive measures in the treatment of metabolic disease. To differentiate true ERR antagonists or agonist from cytotoxic substances, the assay is multiplexed with cell viability assay.
Tox21 Assay Protocol Summary:
The ERR cells were dispensed at 2,000 cells/5 ul/well in 1536-well white plates using a Multidrop dispenser. After the assay plates were incubated at a 37 C/5% CO2 incubator for 6 hours, 23 nL of compounds dissolved in DMSO, positive and negative controls or DMSO only was transferred to the assay plate by a pin tool. The plates were incubated at 37 C for 17.5 hours. 1 ul/well of CellTiter-Fluor reagent was added into the assay plates using a Flying Reagent Dispenser. After 30-minute incubation at 37 C/5% CO2, the fluorescence intensity in the plates was measured using a ViewLux plate reader.
In the case of `NC(=O)NO`, the Potency entry is “inactive”. Turning to `CN/C(=C\[N+](=O)[O-])NCCSCc1ccc(CN(C)C)o1`, the Potency result was “inactive”. For the compound `CO[C@H]1C=CO[C@@]2(C)Oc3c(C)c(O)c4c(O)c(c(/C=N/N5CCN(C)CC5)c(O)c4c3C2=O)NC(=O)/C(C)=C\C=C[C@H](C)[C@H](O)[C@@H](C)[C@@H](O)[C@@H](C)[C@H](OC(C)=O)[C@@H]1C`, the Potency was 27.4 µM (active) and 31 µM (active) and 23.7 µM (active). Take `O=c1c(-c2ccc(O)cc2)coc2cc(O)cc(O)c12`: the “viability change, negative = cytotoxic” value is -13.4% [at 42.5 µM] (inactive). Take `O=C1CCCCCN1`: the Potency result was “inactive”. Take `CC(C)Cc1ccc(C(C)C(=O)O)cc1` (stereo not given): the Potency result was “inactive”. In the case of `C=CC(=O)NC(C)(C)CS(=O)(=O)O`, the Potency result is “inactive”. As to `COC(=O)c1ccc(O)cc1`, the Potency result was “inactive”. Consider `OCCCc1ccccc1`, for which the Potency result was “inactive”. Still for that read-out and setting: to `Cc1cccc2ccccc12` belongs “inactive”. `CC(C)(C)NCC(O)c1ccc(O)c(CO)c1` (stereo not given): the Potency entry is “inactive”. In the case of `CC1(C)O[C@@H]2[C@@H](CO[C@@]3(COS(N)(=O)=O)OC(C)(C)O[C@@H]23)O1`, the Potency result was “inactive”. Still for that read-out and setting: to `CC(C)=CCC/C(C)=C/CO` belongs “inactive”. Turning to `CCCCCCCC(=O)OCC(O)CO` (stereo not given), the Potency entry was “inactive”. On the same count and under the same terms, in the case of `COC(=O)C1CCC(C(=O)OC)CC1` (stereo not given) it was “inactive”; in that of `COCC(C)N` (stereo not given), “inactive”. As for `C[C@]12C[C@H](O)[C@H]3[C@@H](CCC4=CC(=O)CC[C@@]43C)[C@@H]1CC[C@@H]2C(=O)CO`, the Potency result was “inactive”. Turning to `C#C[C@]1(O)CC[C@H]2[C@@H]3CCC4=CC(=O)CC[C@@H]4[C@H]3CC[C@@]21CC`, the Potency entry is “inactive and 54.5 µM (active)”. On the same count and under the same terms, to `O=C(O)Cc1cccc2ccccc12` belongs “inactive”; to `Nc1cccc(N)c1`, “inactive”; to `CCCCOC(=O)CCCCCCCCC(=O)OCCCC`, “inactive”. With `CN(C)Cc1cc(CN(C)C)c(O)c(CN(C)C)c1`, the Potency result was “inactive”. As to `CCCCOCCOCCSC#N`, the Potency result was “inactive”.

Turning to `Cc1c(N(C)CS(=O)(=O)O)c(=O)n(-c2ccccc2)n1C`, the Potency result is “inactive”. Still for that read-out and setting: to `COC(=O)c1ccc(C=O)cc1` belongs “inactive”. Still for that read-out and setting: to `CC(C)(C)CC(C)(C)c1ccc(O)c(-n2nc3ccccc3n2)c1` belongs “inactive”; to `CCN(CC)CCOC(=O)c1ccc(N)cc1`, “inactive”; to `CCCCC/C(C=O)=C\c1ccccc1`, “inactive”. In the case of `C=C(C)OC(C)=O`, the Potency entry was “inactive”. Take `CC(=O)c1ccc(S(=O)(=O)NC(=O)NC2CCCCC2)cc1`: the Potency entry was “inactive”. For `CCCCCCCCCCCCCC(=O)OC(C)C`, the Potency result is “inactive”.

`C1CNCCN1`: the Potency result was “inactive”. For `Cc1cccc(C)c1O`, the Potency result was “inactive”.

For the compound `NC(=O)c1ccc([N+](=O)[O-])cc1Cl`, the Potency entry is “inactive”. `CCOC(=O)C(C)(C)Oc1ccc(Cl)cc1`: the Potency result was “inactive”. On the same count and under the same terms, to `NCCNc1cccc2ccccc12` belongs 68.5 µM (active) and inactive; to `COc1ccc(O)cc1`, “inactive”. As to `CCCCCCCCCCCCCCCCCC(=O)OCC(O)CO` (stereo not given), the Potency entry was “inactive”. Still for that read-out and setting: in the case of `N[C@@H](Cc1c[nH]c2ccccc12)C(=O)O` it was “inactive”; in that of `COc1ccccc1O`, “inactive”.
